Measured values reported in PubChem BioAssay (NCI).
This is part of a sample that, as a whole, favours compounds with a hit. Of some 79,000 tested, about 15% had one in any assay. Values without a mark were called inactive. Calls of active or inactive are those of the source. Cut-off read from the data, not from the text of the source: active = growth inhibition above about 70%; inactive = the rest. *1 amine or outer side, *2 acyl side, *3 side chain or, on linkers, in order; H or OH if unused. Where a SMILES comes first, the peptide text is derived from it. [ ]: non-standard residue; d: D form. X12 = NC(N)=NCC(O)CC(N[*:1])C(=O)[*:2]; Orn = NCCC[CH](N)C(=O)O

Tests used:
[1] = NCI Yeast Anticancer Drug Screen. Data for the rad50 strain (AID 155);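 note: 0% = growth of vehicle-only cultures of the same strain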; details: S. cerevisiae rad50 strain growth inhibition; at 50.0 µM; hits give high values
In short: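 A DNA repair-deficient yeast mutant serves as the test organism; compound-induced growth inhibition is calculated against vehicle-treated cells.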

[2] = NCI Yeast Anticancer Drug Screen. Data for the mec2-1 strain (AID 157); details: S. cerevisiae mec2-1 strain, at 50.0 µM, hits give high values
In short: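 Mutant yeast (mec2-1) grown with compound; growth inhibition relative to vehicle control reported.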

[3] = NCI Yeast Anticancer Drug Screen. Data for the sgs1 mgt1 strain (AID 161);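 note: 0% = growth of cultures given vehicle only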; details: S. cerevisiae sgs1 mgt1 strain, at 50.0 µM, hits give high values
In short: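 Growth of a repair-deficient yeast mutant was monitored after compound treatment and expressed as inhibition relative to vehicle-treated cultures.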

[4] = NCI Yeast Anticancer Drug Screen. Data for the cln2 rad14 strain (AID 165);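 note: 0% = growth equal to vehicle treated cultures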; details: S. cerevisiae cln2 rad14 strain, at 50.0 µM, hits give high values
In short: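 Readout is yeast growth inhibition versus vehicle-treated controls, using a strain with cln2 and rad14 alterations exposed to compound.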

[5] = NCI Yeast Anticancer Drug Screen. Data for the bub3 strain (AID 167); details: S. cerevisiae bub3 mutant strain, at 50.0 µM, hits give high values
In short: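 Inhibition values come from growth of compound-treated mutant yeast normalised to vehicle-treated controls.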

[6] = NCI Yeast Anticancer Drug Screen. Data for the mlh1 rad18 strain (AID 175); details: S. cerevisiae mlh1 rad18 strain growth inhibition; at 50.0 µM; hits give high values
In short: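 Genetically defined yeast (DNA repair-deficient) exposed to compounds; growth inhibition determined relative to vehicle.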

Structure (SMILES) | growth inhibition [1] | growth inhibition [2] | growth inhibition [3] | growth inhibition [4] | growth inhibition [5] | growth inhibition [6]
C=CCNC(=O)/C(C)=C(\C)c1ccc(F)cc1 | 4.15% | 6% | 3.2% | -17.7% | 2.5% | -4.7%
COc1cccc(/C=C2\SC(=S)N(/C=C3\C(=O)Oc4ccccc4C3=O)C2=O)c1O | 12.2% | 40.1% | 59% | 50.6% | 12.8% | 23.6%
CN(C)c1ccc(-c2ccncc2)cc1 | 21.6% | 15.2% | 18.9% | -11.8% | 17.4% | 17.2%
O=C1N[C@H](Cc2cnc[nH]2)C(=O)N2CCC[C@@H]12 | 15.2% | -3.55% | 8.75% | 16.1% | 9.75% | 23.7%
O=C(OCc1ccco1)c1ccc([N+](=O)[O-])cc1 | -5.15% | -7.3% | -3.75% | -32.6% | -13.5% | -12.8%
O=C1c2ccsc2C(=O)c2sc(CO)cc21 | 90.3% (active) | 91.2% (active) | 91% (active) | 91.8% (active) | 90% (active) | 83% (active)
Cc1cn(C2CC(O)C(COC(=O)C(C)(C)C)O2)c(=O)[nH]c1=O (centres undefined) | 16.9% | -0.35% | 3.85% | -0.1% | -18.5% | -47.5%
CCc1cccc(C(C)CC)c1N=C(NC(=O)c1ccccc1C(=O)NC(=Nc1c(CC)cccc1C(C)CC)SC)SC (centres undefined) | -0.7% | -3.15% | 5.3% | 6.3% | 15.1% | -5.15%
CSc1ncc2c(n1)-c1ccccc1OC2N1CCOCC1 (centres undefined) | -4.95% | 8.1% | -1.65% | -9.55% | -18.4% | 40.7%
CC(O)C(NC(=O)C(CCCN)NC(=O)C(CC(O)CN=C(N)N)NC(=O)C(N)CCCN=C(N)N)C(=O)NC(CCCN)C(=O)NC(CC(O)CN=C(N)N)C(=O)NC(Cc1ccc(O)cc1)C(=O)O (centres undefined) (H-R[X12][Orn]T[Orn][X12]Y-OH; configuration not given here) | -0.15% | -19.4% | -4.1% | 15.1% | -15.2% | 2.45%
CC(=O)CSCc1ccccn1 | 5.05% | 15% | -18.6% | 10.2% | 22.6% | -1.9%
CC(=O)Nc1ccc(N)cc1N | -1.3% | -37.8% | -17.9% | 29.7% | -6.35% | 13.8%
CN(C)CCN=C1Nc2ccccc2C(=S)N2CSCC12 (centres undefined) | -0.75% | 17.1% | -10.4% | -2.05% | 5.85% | 11.9%
O=C(c1ccccc1)c1cccc2cccc(C(=O)c3ccccc3)c12 | 3.2% | 11.7% | -7.7% | 6% | 6.45% | -27.6%
CC(C)C1OC(c2ccccc2)OCC1(C)C (centres undefined) | -14.8% | -18.2% | -4.15% | -39.2% | -4.15% | 6.35%
CCCC(C)C1CCC(=O)CC1 (centres undefined) | 5.85% | 0.3% | 0.75% | -4.3% | 1.95% | -0.2%
Cn1c(=O)c2[nH]c(CCCCCc3nc4c([nH]3)c(=O)n(C)c(=O)n4C)nc2n(C)c1=O | -9% | 7.15% | -27.3% | -18.5% | -16.4% | -16.1%
CC(C)CC1NC(=O)OC1=O (centres undefined) | 6.7% | 0.9% | -9.7% | -17.6% | 1.25% | 0.35%
CCOc1ccc(N=Nc2c(C)nc(N)nc2-c2ccccc2)cc1 | 20.1% | -14.7% | 4.1% | -4.75% | 35.4% | 24.4%
